Assay results reported in paper PMC9911399, “Two distinct binding modes provide the RNA-binding protein RbFox with extraordinary sequence specificity”.
Changes are numbered by the printed parent chain; changes in the protein carry UniProt numbers. The full ranking holds about 16,000 sequences; the median of “ka relative to ugcaugu” is about 0.096, and the highest 2% start at about 0.35. For the sample, the highest values were picked, then their nearest neighbours and some sequences at random.

T1: RBFOX1 RRM RbFoxmut (Fox-RRM*) (Homo sapiens, UniProt Q9NWB1 109-208, R118D;E147R;N151S;E152T)
T1 sequence: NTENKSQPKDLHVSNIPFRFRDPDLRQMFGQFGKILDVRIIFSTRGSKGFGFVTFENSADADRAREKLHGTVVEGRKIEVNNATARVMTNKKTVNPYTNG

B1: GGUACUG (DNA:RNA)
RNA: GGGAGACCGGAAUUCAGAUUGUCCGGUACUGUUAAAUCCCGUCGUAGCCACCA
DNA 1: CAATCTGAATTCCGGTCTCCC
DNA 2: TGGTGGCTACGACGGGATT
B2: GCAUAUC (DNA:RNA)
RNA: B1 RNA with G26C, U27A, A28U, C29A, G31C
DNA 1: CAATCTGAATTCCGGTCTCCC
DNA 2: TGGTGGCTACGACGGGATT
B3: GCGCAUC (DNA:RNA)
RNA: B1 RNA with G26C, U27G, A28C, C29A, G31C
DNA 1: CAATCTGAATTCCGGTCTCCC
DNA 2: TGGTGGCTACGACGGGATT
B4: CCGCAUC (DNA:RNA)
RNA: B1 RNA with G25C, G26C, U27G, A28C, C29A, G31C
DNA 1: CAATCTGAATTCCGGTCTCCC
DNA 2: TGGTGGCTACGACGGGATT
B5: CGCAUCU (DNA:RNA)
RNA: B1 RNA with G25C, U27C, C29U, U30C, G31U
DNA 1: CAATCTGAATTCCGGTCTCCC
DNA 2: TGGTGGCTACGACGGGATT
B6: GCAUCUU (DNA:RNA)
RNA: B1 RNA with G26C, U27A, A28U, G31U
DNA 1: CAATCTGAATTCCGGTCTCCC
DNA 2: TGGTGGCTACGACGGGATT
B7: GCAUCUC (DNA:RNA)
RNA: B1 RNA with G26C, U27A, A28U, G31C
DNA 1: CAATCTGAATTCCGGTCTCCC
DNA 2: TGGTGGCTACGACGGGATT
B8: GGUACGA (DNA:RNA)
RNA: B1 RNA with U30G, G31A
DNA 1: CAATCTGAATTCCGGTCTCCC
DNA 2: TGGTGGCTACGACGGGATT
B9: ACUUUAC (DNA:RNA)
RNA: B1 RNA with G25A, G26C, A28U, C29U, U30A, G31C
DNA 1: CAATCTGAATTCCGGTCTCCC
DNA 2: TGGTGGCTACGACGGGATT
B10: GACGUGU (DNA:RNA)
RNA: B1 RNA with G26A, U27C, A28G, C29U, U30G, G31U
DNA 1: CAATCTGAATTCCGGTCTCCC
DNA 2: TGGTGGCTACGACGGGATT
B11: AGUGAAA (DNA:RNA)
RNA: B1 RNA with G25A, A28G, C29A, U30A, G31A
DNA 1: CAATCTGAATTCCGGTCTCCC
DNA 2: TGGTGGCTACGACGGGATT
B12: AGUUGGG (DNA:RNA)
RNA: B1 RNA with G25A, A28U, C29G, U30G
DNA 1: CAATCTGAATTCCGGTCTCCC
DNA 2: TGGTGGCTACGACGGGATT
B13: ACUUACC (DNA:RNA)
RNA: B1 RNA with G25A, G26C, A28U, C29A, U30C, G31C
DNA 1: CAATCTGAATTCCGGTCTCCC
DNA 2: TGGTGGCTACGACGGGATT
B14: GACUUUG (DNA:RNA)
RNA: B1 RNA with G26A, U27C, A28U, C29U
DNA 1: CAATCTGAATTCCGGTCTCCC
DNA 2: TGGTGGCTACGACGGGATT
B15: UCCUGUC (DNA:RNA)
RNA: B1 RNA with G25U, G26C, U27C, A28U, C29G, G31C
DNA 1: CAATCTGAATTCCGGTCTCCC
DNA 2: TGGTGGCTACGACGGGATT
B16: UGUCUUG (DNA:RNA)
RNA: B1 RNA with G25U, A28C, C29U
DNA 1: CAATCTGAATTCCGGTCTCCC
DNA 2: TGGTGGCTACGACGGGATT
B17: UGUUGUC (DNA:RNA)
RNA: B1 RNA with G25U, A28U, C29G, G31C
DNA 1: CAATCTGAATTCCGGTCTCCC
DNA 2: TGGTGGCTACGACGGGATT
B18: UGGUCUG (DNA:RNA)
RNA: B1 RNA with G25U, U27G, A28U
DNA 1: CAATCTGAATTCCGGTCTCCC
DNA 2: TGGTGGCTACGACGGGATT
B19: UGUCGUC (DNA:RNA)
RNA: B1 RNA with G25U, A28C, C29G, G31C
DNA 1: CAATCTGAATTCCGGTCTCCC
DNA 2: TGGTGGCTACGACGGGATT
B20: UGUCUGG (DNA:RNA)
RNA: B1 RNA with G25U, A28C, C29U, U30G
DNA 1: CAATCTGAATTCCGGTCTCCC
DNA 2: TGGTGGCTACGACGGGATT
B21: UGGUCGC (DNA:RNA)
RNA: B1 RNA with G25U, U27G, A28U, U30G, G31C
DNA 1: CAATCTGAATTCCGGTCTCCC
DNA 2: TGGTGGCTACGACGGGATT
B22: UGCUGUC (DNA:RNA)
RNA: B1 RNA with G25U, U27C, A28U, C29G, G31C
DNA 1: CAATCTGAATTCCGGTCTCCC
DNA 2: TGGTGGCTACGACGGGATT
B23: UGUCUUC (DNA:RNA)
RNA: B1 RNA with G25U, A28C, C29U, G31C
DNA 1: CAATCTGAATTCCGGTCTCCC
DNA 2: TGGTGGCTACGACGGGATT

Each binder was assayed against T1, RBFOX1 RRM RbFoxmut (Fox-RRM*) (assay: EMSA; HiTS-Eq, 1 nM pool, 10 min; buffer printed only for the single-RNA assays: 10 mM Tris pH 7.5, 150 mM NaCl, 3.4 mM EDTA, 0.001% NP-40, 30 C). Conditions: tags: His6 N-terminal (pET28a); label: 5' 32P.
How it was run: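 A pool of RNA with 7 randomized nucleotides, 5′-radiolabelled and with DNA-annealed flanks, was equilibrated at 1 nM for 10 min in 50 µL with purified RbFox RRM, wild type or mutant, across increasing protein concentrations. Free RNA was separated by 8% native PAGE, excised, reverse-transcribed, barcoded by PCR and sequenced. Relative association constants were obtained from read-count changes of each RNA species versus the control reaction and normalised to the cognate motif.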

Row | Binder | binding signal
1 | B1 | 0.112 KA relative to UGCAUGU
2 | B2 | 0.073 KA relative to UGCAUGU
3 | B3 | 0.49 KA relative to UGCAUGU
4 | B4 | 0.258 KA relative to UGCAUGU
5 | B5 | 0.395 KA relative to UGCAUGU
6 | B6 | 0.33 KA relative to UGCAUGU
7 | B7 | 0.135 KA relative to UGCAUGU
8 | B8 | 0.165 KA relative to UGCAUGU
9 | B9 | 0.114 KA relative to UGCAUGU
10 | B10 | 0.15 KA relative to UGCAUGU
11 | B11 | 0.095 KA relative to UGCAUGU
12 | B12 | 0.0708 KA relative to UGCAUGU
13 | B13 | 0.0997 KA relative to UGCAUGU
14 | B14 | 0.0901 KA relative to UGCAUGU
15 | B15 | 0.164 KA relative to UGCAUGU
16 | B16 | 0.674 KA relative to UGCAUGU
17 | B17 | 0.468 KA relative to UGCAUGU
18 | B18 | 0.374 KA relative to UGCAUGU
19 | B19 | 0.119 KA relative to UGCAUGU
20 | B20 | 0.196 KA relative to UGCAUGU
21 | B21 | 0.114 KA relative to UGCAUGU
22 | B22 | 0.331 KA relative to UGCAUGU
23 | B23 | 0.201 KA relative to UGCAUGU
